# Results: publication PMC8384837, “Expanding the binding specificity for RNA recognition by a PUF domain”
# Key:
# Assay in all cases: yeast three-hybrid, YBZ-1, SC-Leu-His + 0.5 mM 3-AT, 4 days
# Conditions in all cases: tags: N-Gal4 AD-HA kept; label: inside an RPR1-promoter hybrid RNA with tandem MS2 sites; ssRNA
# PUM1 PUF domain R1-RWV = PUM1 PUF domain R1-RWV (Homo sapiens, UniProt Q14671 828-1176, S863R;R864W;Q867V)
# Outline: (§1)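 Repeat regions from input (SC-Leu) and selection (SC-Leu-His + 0.5 mM 3-AT) plates were PCR-amplified and Illumina-sequenced after four days of growth. The cells were strain YBZ-1 with a LexA–MS2 coat fusion and a HIS3 reporter, co-expressing Pumilio-1 PUF domain libraries and matching RNA elements from a centromeric plasmid. The interaction score is the log change in variant frequency from input to selection, taken in log2 with a pseudocount of 1 for absent variants.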
# PUM1 PUF domain R1-KRV = PUM1 PUF domain R1-KRV (Homo sapiens, UniProt Q14671 828-1176, S863K;Q867V)
# PUM1 PUF domain R1-KRV, sequence (Q14671 828-1176 S863K/Q867V): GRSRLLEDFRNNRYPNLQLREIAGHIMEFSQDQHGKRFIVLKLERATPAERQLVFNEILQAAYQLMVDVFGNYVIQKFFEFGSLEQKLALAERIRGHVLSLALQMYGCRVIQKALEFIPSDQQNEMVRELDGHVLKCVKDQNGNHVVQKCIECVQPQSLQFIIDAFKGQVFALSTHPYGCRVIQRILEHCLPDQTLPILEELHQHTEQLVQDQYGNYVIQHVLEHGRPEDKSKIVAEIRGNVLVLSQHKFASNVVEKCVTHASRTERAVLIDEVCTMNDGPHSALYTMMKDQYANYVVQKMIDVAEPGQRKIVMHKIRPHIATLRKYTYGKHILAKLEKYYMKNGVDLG
# Outline: as §1
# PUM1 PUF domain R1-TKR = PUM1 PUF domain R1-TKR (Homo sapiens, UniProt Q14671 828-1176, S863T;R864K;Q867R)
# PUM1 PUF domain R1-TKR, sequence (Q14671 828-1176 S863T/R864K/Q867R): as the sequence (Q14671 828-1176 S863K/Q867V) above, with K36T, R37K, V40R counted along it
# Outline: as §1
# PUM1 PUF domain R5-GRL = PUM1 PUF domain R5-GRL (Homo sapiens, UniProt Q14671 828-1176, C1007G;Q1011L)
# PUM1 PUF domain R5-GRL, sequence (Q14671 828-1176 C1007G/Q1011L): as the sequence (Q14671 828-1176 S863K/Q867V) above, with K36S, V40Q, C180G, Q184L counted along it
# Outline: as §1
# PUM1 PUF domain R5-KAV = PUM1 PUF domain R5-KAV (Homo sapiens, UniProt Q14671 828-1176, C1007K;R1008A;Q1011V)
# PUM1 PUF domain R5-KAV, sequence (Q14671 828-1176 C1007K/R1008A/Q1011V): as the sequence (Q14671 828-1176 S863K/Q867V) above, with K36S, V40Q, C180K, R181A, Q184V counted along it
# Outline: as §1
# PUM1 PUF domain R8-PWV = PUM1 PUF domain R8-PWV (Homo sapiens, UniProt Q14671 828-1176, N1122P;Y1123W;Q1126V)
# PUM1 PUF domain R8-PWV, sequence (Q14671 828-1176 N1122P/Y1123W/Q1126V): as the sequence (Q14671 828-1176 S863K/Q867V) above, with K36S, V40Q, N295P, Y296W, Q299V counted along it
# Outline: as §1
# PUM1 PUF domain R3-VRE = PUM1 PUF domain R3-VRE (Homo sapiens, UniProt Q14671 828-1176, C935V;Q939E)
# PUM1 PUF domain R3-VRE, sequence (Q14671 828-1176 C935V/Q939E): as the sequence (Q14671 828-1176 S863K/Q867V) above, with K36S, V40Q, C108V, Q112E counted along it
# Outline: as §1
# PUM1 PUF domain R4-TRA = PUM1 PUF domain R4-TRA (Homo sapiens, UniProt Q14671 828-1176, N971T;H972R;Q975A)
# PUM1 PUF domain R4-TRA, sequence (Q14671 828-1176 N971T/H972R/Q975A): as the sequence (Q14671 828-1176 S863K/Q867V) above, with K36S, V40Q, N144T, H145R, Q148A counted along it
# Outline: as §1
# PUM1 PUF domain R3-RVK = PUM1 PUF domain R3-RVK (Homo sapiens, UniProt Q14671 828-1176, C935R;R936V;Q939K)
# PUM1 PUF domain R3-RVK, sequence (Q14671 828-1176 C935R/R936V/Q939K): as the sequence (Q14671 828-1176 S863K/Q867V) above, with K36S, V40Q, C108R, R109V, Q112K counted along it
# Outline: as §1
# PUM1 PUF domain R3-PRQ = PUM1 PUF domain R3-PRQ (Homo sapiens, UniProt Q14671 828-1176, C935P)
# PUM1 PUF domain R3-PRQ, sequence (Q14671 828-1176 C935P): as the sequence (Q14671 828-1176 S863K/Q867V) above, with K36S, V40Q, C108P counted along it
# Outline: as §1
# PUM1 PUF domain R8-VFR = PUM1 PUF domain R8-VFR (Homo sapiens, UniProt Q14671 828-1176, N1122V;Y1123F;Q1126R)
# PUM1 PUF domain R8-VFR, sequence (Q14671 828-1176 N1122V/Y1123F/Q1126R): as the sequence (Q14671 828-1176 S863K/Q867V) above, with K36S, V40Q, N295V, Y296F, Q299R counted along it
# Outline: as §1
# PUM1 PUF domain R8-LFW = PUM1 PUF domain R8-LFW (Homo sapiens, UniProt Q14671 828-1176, N1122L;Y1123F;Q1126W)
# PUM1 PUF domain R8-LFW, sequence (Q14671 828-1176 N1122L/Y1123F/Q1126W): as the sequence (Q14671 828-1176 S863K/Q867V) above, with K36S, V40Q, N295L, Y296F, Q299W counted along it
# Outline: as §1
# PUM1 PUF domain R3-LWM = PUM1 PUF domain R3-LWM (Homo sapiens, UniProt Q14671 828-1176, C935L;R936W;Q939M)
# PUM1 PUF domain R3-LWM, sequence (Q14671 828-1176 C935L/R936W/Q939M): as the sequence (Q14671 828-1176 S863K/Q867V) above, with K36S, V40Q, C108L, R109W, Q112M counted along it
# Outline: as §1
# PUM1 PUF domain R3-MYD = PUM1 PUF domain R3-MYD (Homo sapiens, UniProt Q14671 828-1176, C935M;R936Y;Q939D)
# PUM1 PUF domain R3-MYD, sequence (Q14671 828-1176 C935M/R936Y/Q939D): as the sequence (Q14671 828-1176 S863K/Q867V) above, with K36S, V40Q, C108M, R109Y, Q112D counted along it
# Outline: as §1
# PUM1 PUF domain R4-LHR = PUM1 PUF domain R4-LHR (Homo sapiens, UniProt Q14671 828-1176, N971L;Q975R)
# PUM1 PUF domain R4-LHR, sequence (Q14671 828-1176 N971L/Q975R): as the sequence (Q14671 828-1176 S863K/Q867V) above, with K36S, V40Q, N144L, Q148R counted along it
# Outline: as §1
# PUM1 PUF domain R4-PWA = PUM1 PUF domain R4-PWA (Homo sapiens, UniProt Q14671 828-1176, N971P;H972W;Q975A)
# PUM1 PUF domain R4-PWA, sequence (Q14671 828-1176 N971P/H972W/Q975A): as the sequence (Q14671 828-1176 S863K/Q867V) above, with K36S, V40Q, N144P, H145W, Q148A counted along it
# Outline: as §1
# PUM1 PUF domain R4-PYR = PUM1 PUF domain R4-PYR (Homo sapiens, UniProt Q14671 828-1176, N971P;H972Y;Q975R)
# PUM1 PUF domain R4-PYR, sequence (Q14671 828-1176 N971P/H972Y/Q975R): as the sequence (Q14671 828-1176 S863K/Q867V) above, with K36S, V40Q, N144P, H145Y, Q148R counted along it
# Outline: as §1
# PUM1 PUF domain R3-GCD = PUM1 PUF domain R3-GCD (Homo sapiens, UniProt Q14671 828-1176, C935G;R936C;Q939D)
# PUM1 PUF domain R3-GCD, sequence (Q14671 828-1176 C935G/R936C/Q939D): as the sequence (Q14671 828-1176 S863K/Q867V) above, with K36S, V40Q, C108G, R109C, Q112D counted along it
# Outline: as §1
# PUM1 PUF domain R3-SND = PUM1 PUF domain R3-SND (Homo sapiens, UniProt Q14671 828-1176, C935S;R936N;Q939D)
# PUM1 PUF domain R3-SND, sequence (Q14671 828-1176 C935S/R936N/Q939D): as the sequence (Q14671 828-1176 S863K/Q867V) above, with K36S, V40Q, C108S, R109N, Q112D counted along it
# Outline: as §1
# PUM1 PUF domain R1-TRK = PUM1 PUF domain R1-TRK (Homo sapiens, UniProt Q14671 828-1176, S863T;Q867K)
# PUM1 PUF domain R1-TRK, sequence (Q14671 828-1176 S863T/Q867K): as the sequence (Q14671 828-1176 S863K/Q867V) above, with K36T, V40K counted along it
# Outline: as §1
# PUM1 PUF domain R1-RWV, sequence (Q14671 828-1176 S863R/R864W/Q867V): as the sequence (Q14671 828-1176 S863K/Q867V) above, with K36R, R37W counted along it
sequence,measurement,setting,value
GGCUAGAACUAGUGGAUCCCCCGGCGCCCGGCGGCUCGAGCCCGGGUAAGUGUAAAUCGUCUGCAUGCCGCCGGGCGCCAUGCCUGCAGGUCGACUCUAGAAAACAUG,binding signal,PUM1 PUF domain R1-RWV,3.55 log2 enrichment (interaction score)
same,binding signal,PUM1 PUF domain R1-KRV,3.51 log2 enrichment (interaction score)
same,binding signal,PUM1 PUF domain R1-TKR,6.21 log2 enrichment (interaction score)
GGCUAGAACUAGUGGAUCCCCCGGCGCCCGGCGGCUCGAGCCCGGGUAAGUGUUAAUAGUCUGCAUGCCGCCGGGCGCCAUGCCUGCAGGUCGACUCUAGAAAACAUG,binding signal,PUM1 PUF domain R5-GRL,2.5 log2 enrichment (interaction score)
GGCUAGAACUAGUGGAUCCCCCGGCGCCCGGCGGCUCGAGCCCGGGUAAGUGUCAAUAGUCUGCAUGCCGCCGGGCGCCAUGCCUGCAGGUCGACUCUAGAAAACAUG,binding signal,PUM1 PUF domain R5-KAV,4 log2 enrichment (interaction score)
GGCUAGAACUAGUGGAUCCCCCGGCGCCCGGCGGCUCGAGCCCGGGUAAGUGUAAAUAGUCUGCAUGCCGCCGGGCGCCAUGCCUGCAGGUCGACUCUAGAAAACAUG,binding signal,PUM1 PUF domain R8-PWV,3.54 log2 enrichment (interaction score)
same,binding signal,PUM1 PUF domain R3-VRE,3.18 log2 enrichment (interaction score)
same,binding signal,PUM1 PUF domain R5-GRL,3.74 log2 enrichment (interaction score)
same,binding signal,PUM1 PUF domain R4-TRA,3.73 log2 enrichment (interaction score)
same,binding signal,PUM1 PUF domain R3-RVK,2.2 log2 enrichment (interaction score)
same,binding signal,PUM1 PUF domain R3-PRQ,4.52 log2 enrichment (interaction score)
same,binding signal,PUM1 PUF domain R8-VFR,3.9 log2 enrichment (interaction score)
same,binding signal,PUM1 PUF domain R8-LFW,2.5 log2 enrichment (interaction score)
GGCUAGAACUAGUGGAUCCCCCGGCGCCCGGCGGCUCGAGCCCGGGUAAGUGUAAUUAGUCUGCAUGCCGCCGGGCGCCAUGCCUGCAGGUCGACUCUAGAAAACAUG,binding signal,PUM1 PUF domain R3-LWM,4.35 log2 enrichment (interaction score)
same,binding signal,PUM1 PUF domain R3-RVK,5.35 log2 enrichment (interaction score)
same,binding signal,PUM1 PUF domain R3-MYD,2.42 log2 enrichment (interaction score)
GGCUAGAACUAGUGGAUCCCCCGGCGCCCGGCGGCUCGAGCCCGGGUAAGCGUAAAUAGUCUGCAUGCCGCCGGGCGCCAUGCCUGCAGGUCGACUCUAGAAAACAUG,binding signal,PUM1 PUF domain R8-PWV,2.69 log2 enrichment (interaction score)
same,binding signal,PUM1 PUF domain R8-VFR,4.1 log2 enrichment (interaction score)
same,binding signal,PUM1 PUF domain R8-LFW,2.4 log2 enrichment (interaction score)
GGCUAGAACUAGUGGAUCCCCCGGCGCCCGGCGGCUCGAGCCCGGGUAAGUGUGAAUAGUCUGCAUGCCGCCGGGCGCCAUGCCUGCAGGUCGACUCUAGAAAACAUG,binding signal,PUM1 PUF domain R5-GRL,1.44 log2 enrichment (interaction score)
GGCUAGAACUAGUGGAUCCCCCGGCGCCCGGCGGCUCGAGCCCGGGUAAGUGUAUAUAGUCUGCAUGCCGCCGGGCGCCAUGCCUGCAGGUCGACUCUAGAAAACAUG,binding signal,PUM1 PUF domain R4-LHR,4.01 log2 enrichment (interaction score)
same,binding signal,PUM1 PUF domain R4-PWA,5.17 log2 enrichment (interaction score)
same,binding signal,PUM1 PUF domain R4-PYR,7.09 log2 enrichment (interaction score)
GGCUAGAACUAGUGGAUCCCCCGGCGCCCGGCGGCUCGAGCCCGGGUAAGUGUACAUAGUCUGCAUGCCGCCGGGCGCCAUGCCUGCAGGUCGACUCUAGAAAACAUG,binding signal,PUM1 PUF domain R4-TRA,0.18 log2 enrichment (interaction score)
same,binding signal,PUM1 PUF domain R4-PYR,5.23 log2 enrichment (interaction score)
GGCUAGAACUAGUGGAUCCCCCGGCGCCCGGCGGCUCGAGCCCGGGUAAGUGUAAGUAGUCUGCAUGCCGCCGGGCGCCAUGCCUGCAGGUCGACUCUAGAAAACAUG,binding signal,PUM1 PUF domain R3-GCD,3.94 log2 enrichment (interaction score)
same,binding signal,PUM1 PUF domain R3-VRE,4.15 log2 enrichment (interaction score)
same,binding signal,PUM1 PUF domain R3-LWM,5.54 log2 enrichment (interaction score)
same,binding signal,PUM1 PUF domain R3-RVK,2.53 log2 enrichment (interaction score)
same,binding signal,PUM1 PUF domain R3-SND,5.25 log2 enrichment (interaction score)
GGCUAGAACUAGUGGAUCCCCCGGCGCCCGGCGGCUCGAGCCCGGGUAAGUGUAAAUUGUCUGCAUGCCGCCGGGCGCCAUGCCUGCAGGUCGACUCUAGAAAACAUG,binding signal,PUM1 PUF domain R1-RWV,2.59 log2 enrichment (interaction score)
same,binding signal,PUM1 PUF domain R1-KRV,6.82 log2 enrichment (interaction score)
same,binding signal,PUM1 PUF domain R1-TRK,3.04 log2 enrichment (interaction score)
same,binding signal,PUM1 PUF domain R1-TKR,1.37 log2 enrichment (interaction score)
